An excerpt weighted towards active compounds, which were near 11% of everything screened.
NIH3T3 tox: Cytotoxic Profiling in NIH 3T3 Cell Line of Diverse Libraries Using Quantitative High-Throughput Screening; Potency, µM (doses to about 96.7 µM), inactives show at the highest dose activity change, negative = cytotoxicity, actives largely listed as inhibitors; hit rate 4.3% among 94,000; NIH 3T3 viability, CellTiter-Glo ATP luminescence, 48-72 h; also: nearly all actives have a fitted effect of over 55% in size
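Viability of NIH 3T3 cells after 48 or 72 hr compound treatment at 37 °C was assessed by CellTiter-Glo, with luminescence imaged following a 10 min room-temperature step.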
hNpr1 antagonist: Natriuretic polypeptide receptor (hNpr1) antagonism - Primary qHTS; Atrial natriuretic peptide receptor 1 (Homo sapiens), P16066; HEK293 hNpr1 GloSensor cGMP, ANP-stimulated luminescence; Potency, µM (titrated, usually from 46.3 µM), for inactives: at the highest dose activity change, negative = inhibition, hits mostly inhibitors; hit rate 1.6% among 76,000; AID 1347048, 2019; calls by dose curve; also: nearly all actives have a fitted effect of over 60% in size
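Compound pre-incubated 30 min at room temperature on GloSensor-loaded HEK293 cells stably carrying hNpr1 and the pGS-40F cGMP biosensor. Stimulation uses hNppA at 0.1 nM final; luminescence is taken at baseline and 20 min post-agonist.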
Luciferase inh: Firefly luciferase inhibition profiling of diverse chemical library using quantitative high-throughput screening | Luciferin 4-monooxygenase (Photinus pyralis), P08659 | purified P. pyralis luciferase, luminescence, biochemical | Potency, µM (top dose mostly 115 µM), hits mostly inhibitors | hit rate 2.5% among 76,000 | AID 1347043, 2019; also: nearly all actives have a fitted effect of over 65% in size
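FLuc 10nM, D-luciferin 10uM, ATP 10uM, Mg acetate 10mM, Tris acetate pH 7.5, Tween/BSA; cpd qHTS; enzyme added last; CCD luminescence.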
HEK cytotox: Cytotoxic Profiling in HEK 293 Cell Line of Diverse Libraries Using Quantitative High-Throughput Screening | HEK 293 viability, ATP luminescence (CellTiter-Glo), 48-72 h | Potency, µM (top dose mostly 115 µM), for the others: at the top dose activity change, negative = cytotoxicity, usual class: inhibitors | hit rate 6.6% among 94,000 | AID 1345083, 2018; also: nearly all actives have a fitted effect of over 60% in size
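CellTiter-Glo luminescence (cellular ATP) was read after 48 or 72 hr of compound exposure at 37 degree Celsius. Cells were HEK 293 plated at 250 cells/well.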
Numbers without * were called inactive; [ ] = remark or other dose. Unless noted, calls follow the shape of the dose curve; as a rule, active = well fitted curve in the direction sought with a large enough effect; inconclusive = small, poorly fitted or top-dose-only effect, or another doubt; inactive = no such curve, though single readings can be large; an effect the other way counts as inactive or inconclusive. % is scaled to controls: 0 for no effect and ±100 for the full control effect; potency is read from the fitted curve at half-maximal effect.

`O=C(Cc1cccc(Cl)c1)N1CCC2(CC1)CC(c1cccc(C(F)(F)F)c1)=NO2` gave NIH3T3 tox inconclusive and HEK cytotox 28µM*.
COc1ccccc1-c1ncc2c(n1)OCCN(c1cccc(C(F)(F)F)c1)C2=O was read as NIH3T3 tox inconclusive, hNpr1 antagonist -5%[70.6 µM], Luciferase inh inactive and HEK cytotox inconclusive.
`CC(C)CCN1CCCN(CCN(C)C)c2ccccc21` gave NIH3T3 tox inconclusive, hNpr1 antagonist 2%, Luciferase inh inactive and HEK cytotox inconclusive.
Screening Cc1ccc(-c2noc([C@@H]3C[C@@H](O)CN3Cc3ccccc3O)n2)cc1F returned NIH3T3 tox 45µM*, hNpr1 antagonist 1%[70.6 µM], Luciferase inh 50µM* and HEK cytotox inconclusive.
`CN1C(=O)N(CCc2ccccc2)C(=O)C12CCN(Cc1cn[nH]c1-c1ccc(F)cc1)CC2` gave NIH3T3 tox -26%, hNpr1 antagonist 5%, Luciferase inh inactive and HEK cytotox inconclusive.
Screening COc1cccc(Nc2ncc3c(n2)C(C)(C(=O)NCCCn2ccnc2)CC3)c1 (stereo not drawn) returned NIH3T3 tox 25µM*, hNpr1 antagonist 1%[70.6 µM], Luciferase inh inactive and HEK cytotox inconclusive.
Screening CNC(=O)N1CCCCC1c1nc(CCOCC2CCOCC2)no1 (stereo not drawn) returned NIH3T3 tox inactive and HEK cytotox 0%.
CC(C)CNC(=O)c1ccc2oc(-c3cccnc3)nc2c1 was read as NIH3T3 tox -17%[138 µM] and HEK cytotox -4%[172 µM].
Screening Cc1cn2nnc(C(=O)NCc3ccc(OC(C)C)cc3)c2c(=O)[nH]1 returned NIH3T3 tox -24%, hNpr1 antagonist -29%, Luciferase inh inactive and HEK cytotox inconclusive.
Cc1nc(C(=O)N2CCCC(c3[nH]ncc3Cc3ccccc3)C2)cs1 (stereo not drawn) was read as NIH3T3 tox inconclusive, hNpr1 antagonist -12%, Luciferase inh inactive and HEK cytotox inconclusive.
Screening COCCN1CCC(C(=O)Nc2ccc(Oc3ccccc3F)cc2)CC1 returned NIH3T3 tox inconclusive, hNpr1 antagonist -3%, Luciferase inh inactive and HEK cytotox 50µM*.
Screening Cc1ccc(C2NC(=O)N(CC(=O)Nc3ccc4c(c3)OCCO4)C3=C2C(=O)OC3)cc1 (stereo not drawn) returned NIH3T3 tox -18%, hNpr1 antagonist -9%, Luciferase inh inactive and HEK cytotox inconclusive.
Screening CCOCC(=O)N1CCC2(CC1)CN(C(C)C)C2c1ccccc1 (stereo not drawn) returned NIH3T3 tox -16% and HEK cytotox -13%.
Cc1ccc(Nc2ccnc(N3CCC(NC(=O)c4ccc(Cl)cc4)CC3)n2)cc1 was read as NIH3T3 tox 32µM* and HEK cytotox 22µM*.
`c1ccc(COc2ccccc2CN2CCC3(CCNCC3)C2)cc1` gave NIH3T3 tox 22µM*, hNpr1 antagonist -1%, Luciferase inh inactive and HEK cytotox 28µM*.
Screening CCN1c2cc(C(=O)Nc3ccc(Cl)c(Cl)c3)ccc2C(=O)N2CCCCC21 (stereo not drawn) returned NIH3T3 tox inconclusive, hNpr1 antagonist -1%, Luciferase inh inactive and HEK cytotox inconclusive.
For CN1C[C@@H](NC(=O)Nc2ccc(F)cc2F)C[C@H]1c1nc(-c2ccncc2)no1 the results were NIH3T3 tox inconclusive, hNpr1 antagonist -30%[70.6 µM], Luciferase inh inconclusive and HEK cytotox inconclusive.
For O=C(c1ccccc1)N1CCC2(CC1)NC(=O)N(Cc1ccccc1)C2=O the results were NIH3T3 tox -3%, hNpr1 antagonist -2%, Luciferase inh inactive and HEK cytotox -7%.
Screening O=C(NCCc1ccccc1)C1CCCN(c2nccc(Nc3ccccc3F)n2)C1 (stereo not drawn) returned NIH3T3 tox 22µM* and HEK cytotox inconclusive.
Screening O=C(c1nc(-c2ccc(F)cc2)c2ccccn12)N1CCOCC1 returned NIH3T3 tox -26%[138 µM], hNpr1 antagonist 0%[70.6 µM], Luciferase inh inactive and HEK cytotox 112µM*.
For CSCC[C@@H]1NC(=O)c2cc(NC(=O)c3cc(-c4cccnc4)n[nH]3)ccc2NC1=O the results were NIH3T3 tox -30%, hNpr1 antagonist 8%, Luciferase inh inactive and HEK cytotox -16%.
Screening CN(Cc1ccccc1)C(=O)CN1C(=O)COc2ccc(C(=O)COc3ccccc3F)cc21 returned NIH3T3 tox -30%, hNpr1 antagonist -2%, Luciferase inh inactive and HEK cytotox 50µM*.
COc1ccccc1-c1cc2c(ccn2CC2CCN([S+](C)(=O)[O-])CC2)c(N2CCOCC2)n1 was read as NIH3T3 tox inconclusive, hNpr1 antagonist -5%, Luciferase inh inactive and HEK cytotox inconclusive.
For O=C(NCc1ccccc1)C1CCc2nnc(-c3cccc(C(F)(F)F)c3)n21 (stereo not drawn) the results were NIH3T3 tox -24% and HEK cytotox -29%.
Screening COc1ccc(-c2cccc(C(=O)NCC(F)F)c2)nn1 returned NIH3T3 tox -21%[138 µM] and HEK cytotox -7%[172 µM].
`Cc1ccc(C)c(OCC(=O)c2ccc3c(c2)N(C(C)C(=O)NCC2CCCO2)C(=O)CO3)c1` (stereo not drawn) gave NIH3T3 tox -22%, hNpr1 antagonist 6%, Luciferase inh inactive and HEK cytotox 45µM*.
Screening CN1CC(=O)N(C2CCNC2)Cc2c(NC3CCCCCC3)ncnc21 (stereo not drawn) returned NIH3T3 tox -21% and HEK cytotox -18%.
For COc1ccc([C@@H]2CN(Cc3ccc(C#N)cc3)C[C@H]2N(C)C)cc1 the results were NIH3T3 tox -13%, hNpr1 antagonist 0%, Luciferase inh inactive and HEK cytotox -27%.
Screening O=C(CCC1CCCCC1)NC1CCN(c2ccc(=O)n(CC3CC3)n2)CC1 returned NIH3T3 tox inconclusive, hNpr1 antagonist inconclusive, Luciferase inh inactive and HEK cytotox inconclusive.
Screening CCCc1cc(N2CCC(NCc3cc(F)c(F)c(F)c3)CC2)nc(C)n1 returned NIH3T3 tox inconclusive, hNpr1 antagonist 8%, Luciferase inh inactive and HEK cytotox 50µM*.
Screening O=C(CN1CCCc2nc(-c3ccncc3)ncc2C1=O)NCCN1CCOCC1 returned NIH3T3 tox -1%, hNpr1 antagonist -21%, Luciferase inh inactive and HEK cytotox -4%.
Screening COc1ccc2nc(C[C@@H]3C[C@@H](C(C)C)[C@H](CNC4CCCCC4)C=C3C)[nH]c2c1 returned NIH3T3 tox 22µM*, hNpr1 antagonist -12%[70.6 µM], Luciferase inh inactive and HEK cytotox 28µM*.
`COc1ccc2nc(NC(=O)Cn3nc4c(cc3=O)CCCC4)sc2c1` gave NIH3T3 tox -2%, hNpr1 antagonist -2%, Luciferase inh inconclusive and HEK cytotox -23%.
Screening CSc1ccc(NC(=O)c2cc(-c3ccc[nH]3)n[nH]2)cc1 returned NIH3T3 tox -10%, hNpr1 antagonist -2%, Luciferase inh 4.5µM* and HEK cytotox -25%.
CC(C)(C)C(=O)N1CCC2(CC1)CC(c1ccccc1)C(=O)N(C1CC1)C2 (stereo not drawn) was read as NIH3T3 tox -2%, hNpr1 antagonist 4%, Luciferase inh inactive and HEK cytotox -7%.
`COc1ccnc(-c2nnc3ccc(N(C)CCN(C)C)nn23)c1` gave NIH3T3 tox 100µM*, hNpr1 antagonist 1%[70.6 µM], Luciferase inh inactive and HEK cytotox 2%[172 µM].

Bioassay records: PubChem BioAssay, National Center for Advancing Translational Sciences (NCATS)
